IkB sig inh: inhibitors of IkB signaling in ABC-DLBCL cells. ABC-DLBCL IkBa-CBG/CBR dual luciferase ratio, 4 h; response scale: scaled: untreated 0%, proteasome inhibitor 100%. AID 445. 0.04% of 110,000 active. Potency, µM (top dose mostly 57.1 µM); active means well fitted curve in the direction sought with a large enough effect in the signal ratio, not every such curve was filed as active; inconclusive means small, poorly fitted or top-dose-only effect, or a change in a side signal; the % refers to the signal ratio;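 further: the direction sought is a rising ratio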
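In this assay, an IκBα–CBG68 fusion accumulates when IKK-driven degradation is blocked; native CBR normalizes for cell number. OCI-Ly3 cells were treated 4 h with compound and doxycycline, then green and red light read after Chroma-Glo addition.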
Casp7 inh: allosteric or competitive inhibitors of human caspase-7; P55210; recombinant caspase-7, Ac-DEVD-AFC fluorescence rate; Potency, µM (doses to about 57.5 µM), hits mostly inhibitors; 0.02% of 75,000 active; AID 889; active means well fitted inhibition curve with a large enough effect in the main read-out, with a control signal flat, not every such curve was filed as active; inconclusive means small, poorly fitted or top-dose-only effect, or a change in a side signal
p53ts 32C tox: kills p53ts cells at the permissive temperature. H1299-p53A138V at 32C, ATP luminescence viability, 24 h. Potency, µM (doses to about 46.1 µM), actives largely listed as cytotoxic. 0.93% of 130,000 active; further: nearly all actives have a fitted effect of over 55% in size
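Cells: H1299 p53ts (A138V), 600/well, pre-incubated 16–30 h at 37C. Cpd up to 46 uM, 24 h, 32C. Readout: ATPlite luminescence, 20 min RT. Normalization: DMSO vs tamoxifen 100 uM. AC50 by Hill equation.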
p53ts 39C kill: cytotoxicity in p53ts cells at nonpermissive temperature; Potency, µM (titrated, usually from 46.1 µM), usual class: cytotoxic; H1299-p53A138V viability at 39C, ATP luminescence, 24 h; AID 902; 1.5% of 130,000 active; further: nearly all actives have a fitted effect of over 55% in size
FLuc inh: inhibitors of firefly luciferase; Potency, µM (titrated, usually from 57.1 µM), hits mostly inhibitors; purified firefly luciferase, luminescence, 8 min; AID 411; 2.2% of 72,000 active; further: nearly all actives have a fitted effect of over 40% in size
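Compounds were tested as concentration series (qHTS) against purified P. pyralis luciferase with luciferin and 10 uM ATP in 50 mM imidazole pH 7.2, 50 mM KCl, 7 mM MgCl2, 0.01% Tween 20, 0.05% BSA. Luminescence was read after 8 min at ambient temperature.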
Caspase-1 inhib: blocks human caspase-1 allosterically or competitively. Caspase-1 enzyme, Ac-WEHD-AFC fluorogenic rate. Potency, µM (series often up to 57.5 µM), actives largely listed as inhibitors. 0.03% of 75,000 active
Each line names hits and unclear results; the compound was inactive in the other large screens; ! = not active in a repeat. Only some compounds are listed: those with a hit (about 2.5% of all), similar ones and a draw of the others. Unless noted, the call rests on the fitted dose curve; in most records, active means well fitted curve in the direction sought with a large enough effect; inconclusive means small, poorly fitted or top-dose-only effect, or another doubt; inactive means no such curve, though single readings can be large; an effect the other way counts as inactive or inconclusive.

Cc1cc(C)cc(-n2c(SCC(=O)NCc3ccco3)nc3c([nH]c4ccccc43)c2=O)c1	none (no result: Casp7 inh, FLuc inh, Caspase-1 inhib)
Cc1cccc(-c2nnc(NC(=O)c3ccc(Cl)cc3)o2)c1	IkB sig inh 7.9µM, p53ts 39C kill inconclusive
COc1cc(COc2cc(N)c(Cl)cc2C(=O)CCC2CCN(CCNS(C)(=O)=O)CC2)cc(OC)c1	IkB sig inh inconclusive, p53ts 32C tox 32µM, p53ts 39C kill 32µM
O=C(NCCOc1ccccc1)c1ccc2c(c1)OCO2	IkB sig inh inconclusive, p53ts 32C tox inconclusive, p53ts 39C kill inconclusive, FLuc inh 6.3µM
CCCCCn1c(=N)n(CC(O)COc2ccccc2OC)c2ccccc21 (configuration not stated)	IkB sig inh inconclusive, p53ts 32C tox inconclusive, p53ts 39C kill 20µM
O=C(N/N=C/c1ccc(O)cc1)c1csc2c1CCCC2	none (no result: IkB sig inh, Casp7 inh, FLuc inh, Caspase-1 inhib)
O=S(=O)(NCc1cccnc1)c1ccc2c(c1)OCCO2	none (no result: IkB sig inh, Casp7 inh, FLuc inh, Caspase-1 inhib)
O=C(N/N=C\c1ccc2c(c1)CCC2)c1ccccc1O	IkB sig inh inconclusive, p53ts 32C tox inconclusive, FLuc inh 3.2µM
Cc1ccc2c(c1)c(C)c(C)n2CC(O)CN1CCOCC1 (configuration not stated)	none
COc1cc(-c2noc(CN3CCN(c4ccccc4)CC3)n2)cc(OC)c1OC	p53ts 39C kill 25µM (no result: Casp7 inh, FLuc inh, Caspase-1 inhib)
O=C(Nc1nc2n(n1)C(c1ccc(Cl)cc1)C=C(c1ccccc1)N2)c1ccco1 (configuration not stated)	IkB sig inh inconclusive (no result: Casp7 inh, FLuc inh, Caspase-1 inhib)
CCCn1c(/C=C/c2ccccc2)nc2ccccc21	p53ts 32C tox 13µM, p53ts 39C kill 10µM (no result: Casp7 inh, FLuc inh, Caspase-1 inhib)
Cc1nnc(C)n1/N=C/c1ccc2c(c1)OCCO2	none
Cn1c(=O)oc2cc(S(=O)(=O)N3CCC(C(=O)N4CCN(c5ccc(Cl)cc5)CC4)CC3)ccc21	IkB sig inh inconclusive (no result: Casp7 inh, FLuc inh, Caspase-1 inhib)
COc1ccc(-c2nsc3c(N4CCCC4)ncnc23)cc1	p53ts 32C tox inconclusive, p53ts 39C kill inconclusive, FLuc inh 0.79µM
CN=c1scc(C)n1/N=C/c1ccc(O)cc1O	IkB sig inh inconclusive, p53ts 32C tox 5µM, p53ts 39C kill 5µM, FLuc inh 4µM
CC(C)CC(N)C(=O)NC(C)C(=O)O (configuration not stated)	none (no result: IkB sig inh, FLuc inh)
CC1(C)CC(=O)c2sc(NC(=O)c3cccs3)nc2C1	p53ts 32C tox 1.6µM, p53ts 39C kill 1.6µM (no result: IkB sig inh, Casp7 inh, FLuc inh, Caspase-1 inhib)
Cn1cc(C(=O)N/N=C/c2cccs2)c2ccccc21	none (no result: IkB sig inh, Casp7 inh, FLuc inh, Caspase-1 inhib)
N=c1n(CCN2CCCCC2)c2ccccc2n1CC(O)COc1ccc(Cl)cc1Cl (configuration not stated)	IkB sig inh inconclusive, p53ts 32C tox 22µM, p53ts 39C kill 3.2µM (no result: Casp7 inh, FLuc inh, Caspase-1 inhib)
CCc1c(C)sc(NC(=O)c2cc(-c3cc(OC)ccc3OC)on2)c1C#N	none
O=C(NCCCn1ccnc1)Nc1cccc2ccccc12	none (no result: IkB sig inh, Casp7 inh, FLuc inh, Caspase-1 inhib)
OC(CN1CCNCC1)Cn1c2ccc(Br)cc2c2cc(Br)ccc21 (configuration not stated)	p53ts 32C tox inconclusive, p53ts 39C kill 13µM (no result: IkB sig inh, FLuc inh)
Cc1cc2oc(=O)cc(CSc3nnc(-c4cccs4)o3)c2cc1C(C)C	none (no result: IkB sig inh, Casp7 inh, FLuc inh, Caspase-1 inhib)
Oc1cccc(/C=N/c2c(-c3ccco3)nc3ccccn23)c1	Casp7 inh inconclusive, p53ts 32C tox inconclusive, p53ts 39C kill 13µM (no result: IkB sig inh, FLuc inh, Caspase-1 inhib)
CC(=O)Nc1cccc(NC(=O)CSc2ccc(-c3sc(-c4ccccc4)nc3C)nn2)c1	IkB sig inh inconclusive, p53ts 39C kill 7.9µM (no result: Casp7 inh, FLuc inh, Caspase-1 inhib)
CC(=O)OC[C@H]1O[C@@H](O/N=C(\C)CCN2CCCCc3nc(C)c(C)cc32)[C@H](OC(C)=O)[C@@H](OC(C)=O)[C@H]1OC(C)=O	none (no result: IkB sig inh)
COc1cc2c(cc1OC)n(Cc1cccc(C(F)(F)F)c1)c(=O)n1nc(-c3ccccc3)nc21	none (no result: Casp7 inh, FLuc inh, Caspase-1 inhib)
CCOCC(=O)Nc1nc2ccc(C)cc2s1	IkB sig inh inconclusive, p53ts 32C tox inconclusive, p53ts 39C kill inconclusive, FLuc inh 25µM

From PubChem BioAssay
